Results as given in publication PMC7862700, “An all-to-all approach to the identification of sequence-specific readers for epigenetic DNA modifications on cytosine”.

Experiments:
Assay in all cases: DAPPL (digital affinity profiling via proximity ligation, sequencing); 10 mM Tris-HCl pH 7.5, 50 mM NaCl, 1 mM DTT, 4% glycerol, room temperature, 30 min; GST-TFs on glutathione beads, 16-mer random dsDNA library, 0.1% formaldehyde crosslink after washing; high values mean tight binding
FEV = target: T1, FEV (Homo sapiens, UniProt Q99581 1-238); conditions: protein: recombinant; tags: N-terminal GST; dsDNA, one strand shown
T1 sequence: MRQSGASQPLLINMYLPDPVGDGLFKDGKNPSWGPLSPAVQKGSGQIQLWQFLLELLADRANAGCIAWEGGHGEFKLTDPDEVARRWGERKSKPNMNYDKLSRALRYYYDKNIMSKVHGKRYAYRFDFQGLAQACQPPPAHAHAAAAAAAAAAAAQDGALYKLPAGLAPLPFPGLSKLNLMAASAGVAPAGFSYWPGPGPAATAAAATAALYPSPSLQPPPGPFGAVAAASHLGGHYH
Procedure, shortened: (§1)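 In yeast, human transcription factors were expressed with a GST fusion, then pulled down on glutathione beads and given DNA barcodes. Pooled with a tag-only sample, they were exposed to 200 nmole of a 16-mer random double-stranded DNA library (Tris/NaCl/DTT/glycerol buffer, room temperature, 30 min), washed, crosslinked with 0.1% formaldehyde, proximity-ligated using BsaI/T4 ligase for 1 h at 37 °C, PCR-amplified and read on an Illumina NextSeq500. Each hexamer's frequency of reads for a factor, divided by the matching frequency for the tag-only sample, gives the binding signal.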

ETV5 = ETV5 (Homo sapiens, UniProt P41161 1-510); conditions: protein: recombinant; tags: N-terminal GST; dsDNA, one strand shown
Procedure, shortened: as §1

HSF1 = HSF1 (Homo sapiens, UniProt Q00613 1-529); conditions: protein: recombinant; tags: N-terminal GST; chain copies: 3; dsDNA, one strand shown
Procedure, shortened: as §1

SPIC = target: T2, SPIC (Homo sapiens, UniProt Q8N5J4 1-248); conditions: protein: recombinant; tags: N-terminal GST; dsDNA, one strand shown
T2 sequence: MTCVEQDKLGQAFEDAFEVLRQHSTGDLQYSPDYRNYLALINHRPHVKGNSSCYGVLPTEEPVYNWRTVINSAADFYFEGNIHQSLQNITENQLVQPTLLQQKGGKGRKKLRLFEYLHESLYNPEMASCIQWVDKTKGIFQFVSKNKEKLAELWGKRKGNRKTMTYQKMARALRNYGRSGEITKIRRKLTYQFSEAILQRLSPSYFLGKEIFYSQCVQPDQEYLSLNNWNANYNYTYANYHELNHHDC
Procedure, shortened: as §1

ELF4 = ELF4 (Homo sapiens, UniProt Q99607 1-663); conditions: protein: recombinant; tags: N-terminal GST; dsDNA, one strand shown
Procedure, shortened: as §1

ELK4 = target: T3, ELK4 (Homo sapiens, UniProt P28324-2 1-405); conditions: protein: recombinant; tags: N-terminal GST; dsDNA, one strand shown
T3 sequence: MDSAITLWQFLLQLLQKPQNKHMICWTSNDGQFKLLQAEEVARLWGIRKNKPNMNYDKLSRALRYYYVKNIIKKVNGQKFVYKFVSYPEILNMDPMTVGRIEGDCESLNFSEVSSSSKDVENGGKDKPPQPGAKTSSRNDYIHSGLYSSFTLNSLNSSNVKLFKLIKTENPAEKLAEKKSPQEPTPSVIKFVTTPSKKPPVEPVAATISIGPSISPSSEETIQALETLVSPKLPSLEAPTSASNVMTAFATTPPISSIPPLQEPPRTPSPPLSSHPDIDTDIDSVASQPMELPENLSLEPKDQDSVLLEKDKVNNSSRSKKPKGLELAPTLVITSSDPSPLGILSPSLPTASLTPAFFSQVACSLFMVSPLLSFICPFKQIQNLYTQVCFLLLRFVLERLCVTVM
Procedure, shortened: as §1

ETV2 = target: T4, ETV2 (Homo sapiens, UniProt O00321 1-342); conditions: protein: recombinant; tags: N-terminal GST; dsDNA, one strand shown
T4 sequence: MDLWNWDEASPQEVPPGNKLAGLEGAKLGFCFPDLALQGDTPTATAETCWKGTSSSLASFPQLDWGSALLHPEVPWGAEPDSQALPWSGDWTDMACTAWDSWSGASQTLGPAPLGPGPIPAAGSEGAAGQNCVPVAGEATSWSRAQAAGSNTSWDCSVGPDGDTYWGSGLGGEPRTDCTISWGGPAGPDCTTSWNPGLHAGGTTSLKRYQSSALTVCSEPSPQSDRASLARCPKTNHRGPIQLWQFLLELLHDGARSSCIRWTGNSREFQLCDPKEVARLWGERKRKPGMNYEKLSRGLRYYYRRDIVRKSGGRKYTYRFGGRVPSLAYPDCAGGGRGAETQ
Procedure, shortened: as §1

ELF3 = target: T5, ELF3 (Homo sapiens, UniProt P78545 1-371); conditions: protein: recombinant; tags: N-terminal GST; dsDNA, one strand shown
T5 sequence: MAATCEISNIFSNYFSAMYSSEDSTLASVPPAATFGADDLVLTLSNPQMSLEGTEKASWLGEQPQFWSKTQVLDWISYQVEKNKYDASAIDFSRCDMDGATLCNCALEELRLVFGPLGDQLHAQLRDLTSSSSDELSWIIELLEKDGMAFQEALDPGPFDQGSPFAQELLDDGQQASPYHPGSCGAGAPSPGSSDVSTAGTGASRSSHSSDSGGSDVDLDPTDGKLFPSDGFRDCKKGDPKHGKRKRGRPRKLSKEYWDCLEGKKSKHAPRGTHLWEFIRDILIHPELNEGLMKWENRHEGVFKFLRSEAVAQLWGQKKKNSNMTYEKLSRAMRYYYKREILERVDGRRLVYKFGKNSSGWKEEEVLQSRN
Procedure, shortened: as §1

CRX = CRX (Homo sapiens, UniProt O43186 1-299); conditions: protein: recombinant; tags: N-terminal GST; dsDNA, one strand shown
Procedure, shortened: as §1

ETV1 = ETV1 (Homo sapiens, UniProt P50549 1-477); conditions: protein: recombinant; tags: N-terminal GST; dsDNA, one strand shown
Procedure, shortened: as §1

ERF = target: T6, ERF (Homo sapiens, UniProt P50548 1-548); conditions: protein: recombinant; tags: N-terminal GST; dsDNA, one strand shown
T6 sequence: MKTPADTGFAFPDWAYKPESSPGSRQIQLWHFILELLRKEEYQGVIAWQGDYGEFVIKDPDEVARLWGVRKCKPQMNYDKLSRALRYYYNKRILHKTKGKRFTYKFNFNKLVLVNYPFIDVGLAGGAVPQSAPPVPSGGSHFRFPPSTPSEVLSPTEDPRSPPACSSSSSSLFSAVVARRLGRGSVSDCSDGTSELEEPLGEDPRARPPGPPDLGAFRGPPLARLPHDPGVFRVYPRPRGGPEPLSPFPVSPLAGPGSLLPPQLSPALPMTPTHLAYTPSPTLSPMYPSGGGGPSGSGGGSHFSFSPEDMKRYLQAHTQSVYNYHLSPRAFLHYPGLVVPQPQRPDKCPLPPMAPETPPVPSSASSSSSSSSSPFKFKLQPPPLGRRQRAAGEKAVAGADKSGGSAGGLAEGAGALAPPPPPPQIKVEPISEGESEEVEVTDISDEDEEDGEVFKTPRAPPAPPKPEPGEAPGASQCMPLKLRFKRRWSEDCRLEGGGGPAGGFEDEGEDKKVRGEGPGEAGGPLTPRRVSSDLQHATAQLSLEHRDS
Procedure, shortened: as §1

ETV3L = target: T7, ETV3L (Homo sapiens, UniProt Q6ZN32 1-361); conditions: protein: recombinant; tags: N-terminal GST; dsDNA, one strand shown
T7 sequence: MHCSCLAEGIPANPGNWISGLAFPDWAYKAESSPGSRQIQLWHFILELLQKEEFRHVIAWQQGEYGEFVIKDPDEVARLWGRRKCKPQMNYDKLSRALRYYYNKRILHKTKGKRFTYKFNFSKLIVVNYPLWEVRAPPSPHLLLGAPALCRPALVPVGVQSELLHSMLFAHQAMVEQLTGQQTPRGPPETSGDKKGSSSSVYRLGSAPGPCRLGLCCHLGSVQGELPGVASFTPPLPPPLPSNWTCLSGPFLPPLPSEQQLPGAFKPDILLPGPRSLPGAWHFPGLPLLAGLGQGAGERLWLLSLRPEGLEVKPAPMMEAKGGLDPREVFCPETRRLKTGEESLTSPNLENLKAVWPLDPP
Procedure, shortened: as §1

ETS2 = target: T8, ETS2 (Homo sapiens, UniProt P15036 1-469); conditions: protein: recombinant; tags: N-terminal GST; dsDNA, one strand shown
T8 sequence: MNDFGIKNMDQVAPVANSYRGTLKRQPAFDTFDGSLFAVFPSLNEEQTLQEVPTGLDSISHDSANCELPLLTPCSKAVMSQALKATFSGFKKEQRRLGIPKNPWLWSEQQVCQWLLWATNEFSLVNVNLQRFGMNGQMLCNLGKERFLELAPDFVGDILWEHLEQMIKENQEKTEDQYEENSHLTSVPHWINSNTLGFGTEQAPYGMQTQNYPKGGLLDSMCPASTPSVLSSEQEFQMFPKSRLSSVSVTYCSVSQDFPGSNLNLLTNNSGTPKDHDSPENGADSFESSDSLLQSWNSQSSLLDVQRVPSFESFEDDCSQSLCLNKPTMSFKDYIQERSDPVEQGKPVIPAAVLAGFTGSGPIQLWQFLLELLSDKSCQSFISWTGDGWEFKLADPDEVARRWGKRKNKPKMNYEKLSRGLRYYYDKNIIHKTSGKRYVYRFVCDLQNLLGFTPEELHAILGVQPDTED
Procedure, shortened: as §1

SPDEF = target: T9, SPDEF (Homo sapiens, UniProt O95238 1-335); conditions: protein: recombinant; tags: N-terminal GST; dsDNA, one strand shown
T9 sequence: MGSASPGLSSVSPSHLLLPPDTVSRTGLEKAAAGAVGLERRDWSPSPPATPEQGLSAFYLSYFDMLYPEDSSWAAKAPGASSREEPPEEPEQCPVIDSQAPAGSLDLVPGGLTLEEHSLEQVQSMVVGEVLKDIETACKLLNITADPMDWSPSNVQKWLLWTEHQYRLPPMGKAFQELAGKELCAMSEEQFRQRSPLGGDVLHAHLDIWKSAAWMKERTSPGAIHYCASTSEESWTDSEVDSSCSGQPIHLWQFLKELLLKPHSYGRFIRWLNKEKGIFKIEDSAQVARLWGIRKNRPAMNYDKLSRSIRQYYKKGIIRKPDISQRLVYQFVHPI
Procedure, shortened: as §1

ETV7 = target: T10, ETV7 (Homo sapiens, UniProt Q9Y603 1-341); conditions: protein: recombinant; tags: N-terminal GST; dsDNA, one strand shown
T10 sequence: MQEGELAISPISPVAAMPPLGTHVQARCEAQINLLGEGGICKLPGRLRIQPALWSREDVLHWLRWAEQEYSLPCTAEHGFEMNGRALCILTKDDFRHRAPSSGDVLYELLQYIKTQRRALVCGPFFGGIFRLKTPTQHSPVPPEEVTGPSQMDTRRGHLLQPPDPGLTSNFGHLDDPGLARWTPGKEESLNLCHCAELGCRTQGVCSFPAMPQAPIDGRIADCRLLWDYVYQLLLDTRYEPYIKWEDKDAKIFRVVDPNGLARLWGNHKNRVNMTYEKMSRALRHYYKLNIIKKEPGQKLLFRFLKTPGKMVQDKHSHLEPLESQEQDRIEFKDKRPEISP
Procedure, shortened: as §1

ELF5 = target: T11, ELF5 (Homo sapiens, UniProt Q9UKW6-2 1-255); conditions: protein: recombinant; tags: N-terminal GST; dsDNA, one strand shown
T11 sequence: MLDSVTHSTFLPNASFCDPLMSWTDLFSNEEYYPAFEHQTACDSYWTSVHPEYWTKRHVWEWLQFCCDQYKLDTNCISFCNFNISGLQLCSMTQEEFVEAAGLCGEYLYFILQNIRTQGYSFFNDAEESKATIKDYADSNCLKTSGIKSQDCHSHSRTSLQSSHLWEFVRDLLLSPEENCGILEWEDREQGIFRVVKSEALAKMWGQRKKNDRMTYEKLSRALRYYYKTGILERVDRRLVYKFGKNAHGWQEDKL
Procedure, shortened: as §1

ETV3 = target: T12, ETV3 (Homo sapiens, UniProt P41162-2 1-143); conditions: protein: recombinant; tags: N-terminal GST; dsDNA, one strand shown
T12 sequence: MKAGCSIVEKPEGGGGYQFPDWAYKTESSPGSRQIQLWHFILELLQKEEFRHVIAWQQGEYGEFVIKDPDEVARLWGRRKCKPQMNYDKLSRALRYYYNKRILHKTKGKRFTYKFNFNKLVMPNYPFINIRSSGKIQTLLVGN
Procedure, shortened: as §1

ETV6 = ETV6 (Homo sapiens, UniProt P41212 1-452); conditions: protein: recombinant; tags: N-terminal GST; dsDNA, one strand shown
Procedure, shortened: as §1

HSF1, sequence (Q00613 whole entry): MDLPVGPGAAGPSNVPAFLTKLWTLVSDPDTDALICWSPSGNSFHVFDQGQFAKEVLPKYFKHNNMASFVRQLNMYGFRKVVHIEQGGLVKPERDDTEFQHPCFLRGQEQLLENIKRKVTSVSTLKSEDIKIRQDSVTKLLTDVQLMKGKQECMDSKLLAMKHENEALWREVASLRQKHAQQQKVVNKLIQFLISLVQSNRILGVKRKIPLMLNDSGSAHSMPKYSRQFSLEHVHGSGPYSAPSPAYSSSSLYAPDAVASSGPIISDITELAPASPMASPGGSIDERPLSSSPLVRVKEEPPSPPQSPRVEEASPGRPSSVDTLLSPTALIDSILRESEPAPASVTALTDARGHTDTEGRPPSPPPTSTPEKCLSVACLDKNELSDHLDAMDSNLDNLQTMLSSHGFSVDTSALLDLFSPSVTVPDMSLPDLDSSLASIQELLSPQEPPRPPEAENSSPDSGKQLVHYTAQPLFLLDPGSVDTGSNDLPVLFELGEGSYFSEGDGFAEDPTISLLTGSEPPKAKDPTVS
CRX, sequence (O43186 whole entry): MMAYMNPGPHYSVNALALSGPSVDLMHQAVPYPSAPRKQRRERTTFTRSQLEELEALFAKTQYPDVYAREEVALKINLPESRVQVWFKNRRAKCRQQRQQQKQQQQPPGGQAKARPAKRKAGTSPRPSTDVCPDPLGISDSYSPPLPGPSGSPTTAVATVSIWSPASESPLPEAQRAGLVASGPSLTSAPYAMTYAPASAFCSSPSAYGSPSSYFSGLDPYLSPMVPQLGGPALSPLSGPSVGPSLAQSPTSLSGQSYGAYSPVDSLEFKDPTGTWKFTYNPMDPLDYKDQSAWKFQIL
ETV1, sequence (P50549 whole entry): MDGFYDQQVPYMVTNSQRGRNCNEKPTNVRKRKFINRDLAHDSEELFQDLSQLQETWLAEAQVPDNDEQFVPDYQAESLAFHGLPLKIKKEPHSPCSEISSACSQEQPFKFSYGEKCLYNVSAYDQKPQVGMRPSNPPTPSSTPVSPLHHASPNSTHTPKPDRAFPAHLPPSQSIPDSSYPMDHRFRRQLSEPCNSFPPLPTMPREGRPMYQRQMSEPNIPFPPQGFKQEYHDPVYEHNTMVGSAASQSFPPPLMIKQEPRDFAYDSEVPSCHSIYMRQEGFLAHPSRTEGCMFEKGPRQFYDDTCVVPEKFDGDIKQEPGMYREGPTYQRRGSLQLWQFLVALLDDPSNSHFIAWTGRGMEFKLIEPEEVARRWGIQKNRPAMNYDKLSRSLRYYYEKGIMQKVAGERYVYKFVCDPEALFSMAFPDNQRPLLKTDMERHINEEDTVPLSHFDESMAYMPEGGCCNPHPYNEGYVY
ETV6, sequence (P41212 whole entry): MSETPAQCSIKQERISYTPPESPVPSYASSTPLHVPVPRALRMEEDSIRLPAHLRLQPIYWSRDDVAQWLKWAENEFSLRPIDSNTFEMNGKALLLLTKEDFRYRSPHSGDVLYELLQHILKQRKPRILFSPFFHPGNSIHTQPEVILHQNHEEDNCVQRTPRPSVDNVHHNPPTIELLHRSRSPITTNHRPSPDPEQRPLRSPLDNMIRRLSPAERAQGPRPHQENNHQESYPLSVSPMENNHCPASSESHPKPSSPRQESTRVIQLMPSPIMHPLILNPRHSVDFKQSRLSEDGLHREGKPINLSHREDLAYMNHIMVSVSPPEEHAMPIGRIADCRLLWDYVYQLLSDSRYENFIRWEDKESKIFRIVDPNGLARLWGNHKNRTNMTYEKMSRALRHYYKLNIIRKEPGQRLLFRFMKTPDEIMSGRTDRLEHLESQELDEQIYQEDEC
ETV5, sequence (P41161 whole entry): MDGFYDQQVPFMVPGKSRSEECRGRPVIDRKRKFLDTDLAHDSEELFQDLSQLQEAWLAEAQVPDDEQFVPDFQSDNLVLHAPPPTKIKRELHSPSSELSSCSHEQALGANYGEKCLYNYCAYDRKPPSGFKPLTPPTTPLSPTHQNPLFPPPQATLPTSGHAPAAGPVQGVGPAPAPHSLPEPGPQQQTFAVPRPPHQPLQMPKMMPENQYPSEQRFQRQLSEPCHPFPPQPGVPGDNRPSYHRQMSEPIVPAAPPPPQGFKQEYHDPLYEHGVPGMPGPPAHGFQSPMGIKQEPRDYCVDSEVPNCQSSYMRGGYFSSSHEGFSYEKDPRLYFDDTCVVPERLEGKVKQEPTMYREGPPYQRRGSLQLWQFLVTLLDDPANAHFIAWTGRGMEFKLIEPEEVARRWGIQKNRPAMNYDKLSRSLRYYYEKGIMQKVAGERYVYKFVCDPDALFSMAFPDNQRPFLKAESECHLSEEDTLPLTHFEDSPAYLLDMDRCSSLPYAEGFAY
ELF4, sequence (Q99607 whole entry): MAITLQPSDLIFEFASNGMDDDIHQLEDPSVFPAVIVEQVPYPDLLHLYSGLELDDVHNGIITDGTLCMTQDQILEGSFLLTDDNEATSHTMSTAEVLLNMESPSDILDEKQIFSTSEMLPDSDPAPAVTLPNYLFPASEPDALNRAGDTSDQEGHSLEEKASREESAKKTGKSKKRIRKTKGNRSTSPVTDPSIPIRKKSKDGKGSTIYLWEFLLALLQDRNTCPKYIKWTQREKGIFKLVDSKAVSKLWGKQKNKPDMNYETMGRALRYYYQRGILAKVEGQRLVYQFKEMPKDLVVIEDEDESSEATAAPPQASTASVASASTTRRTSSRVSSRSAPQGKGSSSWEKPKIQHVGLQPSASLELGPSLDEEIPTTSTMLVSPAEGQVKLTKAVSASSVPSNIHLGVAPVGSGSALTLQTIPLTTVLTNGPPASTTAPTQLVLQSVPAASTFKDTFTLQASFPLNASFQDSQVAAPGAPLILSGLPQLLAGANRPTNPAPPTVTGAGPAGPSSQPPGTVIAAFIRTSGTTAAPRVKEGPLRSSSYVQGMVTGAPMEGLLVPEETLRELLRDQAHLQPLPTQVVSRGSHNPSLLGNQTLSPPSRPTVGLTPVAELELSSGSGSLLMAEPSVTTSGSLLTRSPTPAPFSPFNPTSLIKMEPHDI

In the case of TCCTCT, the binding signal (FEV) is reported as 1.63 fold enrichment (6-mer frequency, TF over GST control), the binding signal (ETV5) is reported as 1.64 fold enrichment (6-mer frequency, TF over GST control) and the binding signal (HSF1) is reported as 1.51 fold enrichment (6-mer frequency, TF over GST control). The binding signal (SPIC) was 1.67 fold enrichment (6-mer frequency, TF over GST control), the binding signal (ELF4) was 1.69 fold enrichment (6-mer frequency, TF over GST control) and the binding signal (ELK4) was 1.53 fold enrichment (6-mer frequency, TF over GST control). For the same sequence, the binding signal (ETV2) was 1.68 fold enrichment (6-mer frequency, TF over GST control), the binding signal (ELF3) was 1.66 fold enrichment (6-mer frequency, TF over GST control) and the binding signal (CRX) was 1.79 fold enrichment (6-mer frequency, TF over GST control). The binding signal (ETV1) was 1.74 fold enrichment (6-mer frequency, TF over GST control), the binding signal (ERF) was 1.68 fold enrichment (6-mer frequency, TF over GST control) and the binding signal (ETV3L) was 1.74 fold enrichment (6-mer frequency, TF over GST control). For the same sequence, the binding signal (ETS2) was 1.67 fold enrichment (6-mer frequency, TF over GST control), the binding signal (SPDEF) was 1.58 fold enrichment (6-mer frequency, TF over GST control) and the binding signal (ETV7) was 1.67 fold enrichment (6-mer frequency, TF over GST control). The binding signal (ELF5) was 2.15 fold enrichment (6-mer frequency, TF over GST control), the binding signal (ETV3) was 1.63 fold enrichment (6-mer frequency, TF over GST control) and the binding signal (ETV6) was 1.64 fold enrichment (6-mer frequency, TF over GST control).
